# Hit rate of the full screen: of about 69,000 compounds, about 1,000 (1.4%) showed an effect of 50% or more. The sample as a whole holds a higher share of strong results than the screen did.
# Tested on: Leishmania donovani
# Assay: Leishmania intramacrophage assay
# Assay type: functional, organism-based
# Design: scale not given: in the data most compounds retested in dose-response had high values
smiles,measurement,setting,value
Cc1c(C)c(C)c2[nH]c(-c3cn(C4CCNCC4)nn3)nc2c1C,Percent Effect,"30.3 µM, […]",88.31%
Cc1ccc(-n2ccnc2-c2cn(C3CCNCC3)nn2)c(Cl)c1,Percent Effect,"30.3 µM, […]",17.13%
OCCc1ccccc1-n1ccnc1-c1cn(C2CCNCC2)nn1,Percent Effect,"30.3 µM, […]",-17.07%
Cc1cc2nc(-c3cn(C4CCNCC4)nn3)[nH]c2cc1C,Percent Effect,"30.3 µM, […]",79.71%
Cc1ccc2[nH]c(-c3cn(C4CCNCC4)nn3)nc2c1C,Percent Effect,"30.3 µM, […]",79.71%
COc1cccc(CCn2ccnc2-c2cn(C3CCNCC3)nn2)c1,Percent Effect,"30.3 µM, […]",-3.244%
Cc1cccc2[nH]c(-c3cn(C4CCNCC4)nn3)nc12,Percent Effect,"30.3 µM, […]",8.553%
Clc1ccccc1CCn1ccnc1-c1cn(C2CCNCC2)nn1,Percent Effect,"30.3 µM, […]",-11.26%
CSc1ccccc1-n1ccnc1-c1cn(C2CCNCC2)nn1,Percent Effect,"30.3 µM, […]",-6.736%
CCCc1noc(CN2CCOCC2C)n1 (stereo unspecified),Percent Effect,"30.3 µM, […]",-25.75%
COCc1noc(Cn2ncn3cccc3c2=O)n1,Percent Effect,"30.3 µM, […]",-34.29%
Cc1nccc(N[C@H]2CN(C(=O)CN3CCOCC3)C[C@@H]2C(C)C)n1,Percent Effect,"30.3 µM, […]",9.574%
CC(C)n1cnc2c1C(C(=O)N1CCOCC1)N(CC1CC1)CC2.O=C(O)C(F)(F)F (stereo unspecified),Percent Effect,"30.3 µM, […]",17.66%
O=C(NCc1ccccn1)Nc1ccc2[nH]nnc2c1,Percent Effect,"30.3 µM, […]",23.78%
Cn1ccc(CN2CCCC23CCN(Cc2ccccc2F)CC3)n1.O=C(O)C(F)(F)F.O=C(O)C(F)(F)F,Percent Effect,"30.3 µM, […]",36.62%
O=C(O)[C@@H]1CN(Cc2ccc3nsnc3c2)C[C@H]1c1cccnc1,Percent Effect,"30.3 µM, […]",23.58%
Cc1ccccc1-c1noc(CN2CCn3c(nnc3C3CC3)C2)n1,Percent Effect,"30 µM, 30.03 µM",9.47%
COc1cccc(CN2CC(O)CN(C(=O)C3CCC3)CC2=O)c1OC (stereo unspecified),Percent Effect,"30.3 µM, […]",10.32%
COc1c(C2CCCN2C(=O)c2ccoc2C)c(C)nn1C (stereo unspecified),Percent Effect,"30.3 µM, […]",0.8433%
Cc1nn(C)c(C)c1C(=O)NCc1cc(N(C)C)nc2ccccc12,Percent Effect,"30.3 µM, […]",50.16%
Cc1nn(C)cc1C(=O)NCc1cc(N(C)C)nc2ccccc12,Percent Effect,"30.3 µM, […]",27.45%
CCn1nc(C)cc1C(=O)NCc1cc(N(C)C)nc2ccccc12,Percent Effect,"30.3 µM, […]",34.59%
CCOC(=O)C1(Cc2ccc(Cl)cc2)CCN(Cc2ncc[nH]2)CC1,Percent Effect,"30.3 µM, […]",14.14%
CNc1ncc(CN(C)C(=O)c2ccccc2C2CCNC2)cn1 (stereo unspecified),Percent Effect,"30.3 µM, […]",-3.65%
COc1ncccc1CNc1snc(Cl)c1C#N,Percent Effect,"30.3 µM, […]",30.49%
N#Cc1c(Cl)nsc1NCc1ccnc(OCC(F)(F)F)c1,Percent Effect,"30.3 µM, […]",96.62%
Cc1n[nH]cc1CNCc1ccnc(OCC(F)(F)F)c1.Cl,Percent Effect,"30.3 µM, […]",28.01%
CN(C)c1ncccc1CNc1snc(Cl)c1C#N,Percent Effect,"30.3 µM, […]",-27.87%
N#Cc1c(Cl)nsc1NCc1cccnc1OCC(F)(F)F,Percent Effect,"30.3 µM, […]",71.75%
N#Cc1c(Cl)nsc1NCc1ccc(N2CCC(CO)CC2)cc1,Percent Effect,"30.3 µM, […]",13.7%
O=S(=O)(NCc1cccnc1OC1CCCC1)N1CCCCC1,Percent Effect,"30.3 µM, […]",-4.69%
N#Cc1c(Cl)nsc1NCc1ccc(N2CCSCC2)cc1,Percent Effect,"30.3 µM, […]",88.25%
Cc1ncsc1C(=O)NCc1ccnc(OCC(F)(F)F)c1,Percent Effect,30 µM,34.79%
CC(O)CNC(=O)NCc1cccnc1OC1CCCC1 (stereo unspecified),Percent Effect,"30 µM, 30.03 µM",16.57%
N#Cc1c(Cl)nsc1NCc1cccnc1OC1CCCC1,Percent Effect,"30.3 µM, […]",98.68%
N#Cc1c(Cl)nsc1NCc1ccc(N2CCCC(C(N)=O)C2)cc1 (stereo unspecified),Percent Effect,"30.3 µM, […]",27.85%
COc1ncc(-c2ccc(NC(C)=O)cc2)c(OC)n1,Percent Effect,"30.3 µM, […]",5.344%
CCOCC1CN(C(=O)C2CCOCC2)Cc2cnn(C)c21 (stereo unspecified),Percent Effect,"30.3 µM, […]",-4.533%
COCCN1C[C@@H]2[C@@H](OC)CCN(Cc3cccs3)[C@@H]2C1.O=C(O)C(F)(F)F.O=C(O)C(F)(F)F,Percent Effect,"30.3 µM, […]",25.04%
NC(=O)Cn1cc(NC(=O)N2CCSCC2)cn1,Percent Effect,30 µM,-2.179%
CCOc1ccc2nc(NC(=O)c3c(C(=O)O)cnn3C)sc2c1,Percent Effect,"30.3 µM, […]",4.578%
Cc1c(Cl)ccc2ccc(NC(CO)CO)nc12,Percent Effect,"30.3 µM, […]",6.475%
CC(NC(=O)Cn1cc(C(N)=O)c(-c2ccccc2)n1)C1CC1 (stereo unspecified),Percent Effect,"30.3 µM, […]",12.7%
CC(=O)NCC(=O)N1CCCC(C(=O)c2ccc(C(C)(C)C)cc2)C1 (stereo unspecified),Percent Effect,"30.3 µM, […]",16.87%
CC(C)(N)C(=O)N1CCCC(C(=O)c2ccc(C(C)(C)C)cc2)C1 (stereo unspecified),Percent Effect,"30.3 µM, […]",91.24%
CC(C)(C)c1ccc(C(=O)C2CCCN(C(=O)CNS(C)(=O)=O)C2)cc1 (stereo unspecified),Percent Effect,"30.3 µM, […]",1.067%
Cc1cc(COC(=O)[C@@H]2Cc3ccccc3CN2S(C)(=O)=O)no1,Percent Effect,"30.3 µM, […]",12.34%
Cc1nccc(NCc2cncc3c2CCN(CCN(C)C)C3)n1,Percent Effect,"30.3 µM, […]",29.74%
Cc1nccc(NCc2cncc3c2CCN(CC2CC2)C3)n1.Cl.Cl,Percent Effect,"30.3 µM, […]",25.61%
Cc1nccc(NCc2cncc3c2CCN(CC2CCOC2)C3)n1.Cl.Cl (stereo unspecified),Percent Effect,"30.3 µM, […]",55.7%
CCOC(=O)CC1(Nc2nc(C)nc3c2cnn3C)CCCCC1,Percent Effect,"30.3 µM, […]",50.84%
